Sampled rows, rich in hits. Any-hit rate of the full collection: about 2.2%.
MEX-5 binding: C. elegans MEX-5 TCR-2 RNA binding activity; Q9XUB2; MEX-5/FITC-TCR2 RNA binding, fluorescence polarization; hits give low values; activity score (negative = inhibition of binding), % at 10 µM; AID 1832; 300,000 compounds, 0.38% hits;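 active = inhibition past about -25% in most replicates, and total fluorescence under double the plate's negative control median, limit read from the data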;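 note: 0% = DMSO and -100% = 5 µM competing unlabeled TCR2 RNA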
Exocytosis inh: blocks lytic granule exocytosis; TALL-104 LAMP-1 surface exposure, flow cytometry; cells stimulated with thapsigargin and PMA; inhibition, % at 10 µM; 360,000 compounds, 0.66% hits; AID 651702;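 active = inhibition above about 55%, limit read from the data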
V-ATPase pHluor: regulators of yeast V-ATPase proton transport. S. cerevisiae, pHLuorin cytosolic pH fluorescence. AID 504577. response, % at 10 µM. 350,000 compounds, 0.37% hits; in the data active = response mostly above about 7.3%, no sharp cut-off; inactive = mostly below about 5.4%; note: actives read high
m5-HT2A agonist: mouse HTR2A agonism via beta-arrestin recruitment. P35363. CHO-K1 mHTR2A beta-arrestin complementation, luminescence; percent of 30 µM serotonin response. 360,000 compounds, 0.66% hits. AID 624169. activation, % at 7.6 µM;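 active = activation above a run cutoff, the mean activation of all tested compounds plus 3 SD, cut at about 14% in these data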;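 note: 0% = plate median of compound wells and 100% = 30 µM serotonin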
VLA-4 inh: inhibition in a human VLA-4 binding assay; P13612; VLA-4 expressing cells, ligand binding flow cytometry; inhibition, % (about 7 µM as worked out from the volumes in the protocol); 330,000 compounds, 0.2% hits; AID 2557; in the data active = inhibition above about 50%
JMJD2C inh: inhibitors of human GASC-1 (JMJD2C) demethylase. Q9H3R0. GST-JMJD2C(1-420) H3K9me3 demethylation, DELFIA europium. inhibition, % at 2.35 µM. 330,000 compounds, 0.069% hits. AID 2099;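 active = more than half of a compound's replicate wells show inhibition beyond 50%, single wells judged on their own value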;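 note: signal counts dimethyl H3K9 product captured on neutravidin plate; 0% = median of DMSO wells and 100% = 0.3 times that DMSO median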
Target sequence (Q9H3R0 1-420 limits assumed): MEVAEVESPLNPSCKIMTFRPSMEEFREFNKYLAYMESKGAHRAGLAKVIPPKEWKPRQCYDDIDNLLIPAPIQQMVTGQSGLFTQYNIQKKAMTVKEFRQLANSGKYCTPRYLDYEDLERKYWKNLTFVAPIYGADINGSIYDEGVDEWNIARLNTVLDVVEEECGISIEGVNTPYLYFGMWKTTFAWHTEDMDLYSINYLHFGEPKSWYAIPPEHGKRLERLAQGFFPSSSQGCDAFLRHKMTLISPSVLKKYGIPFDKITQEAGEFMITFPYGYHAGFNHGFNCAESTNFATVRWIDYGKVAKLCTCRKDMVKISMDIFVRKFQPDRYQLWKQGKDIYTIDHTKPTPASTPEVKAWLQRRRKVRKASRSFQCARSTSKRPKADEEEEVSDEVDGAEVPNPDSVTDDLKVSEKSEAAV
VLA-4 mod pick: confirmation of allosteric modulators of human VLA-4 integrin. U937 cells, HUTS-21 LIBS mAb binding, flow cytometry; LDV ligand present at threefold Kd. shares compounds with VLA-4 inh. 1,300 compounds, 2% hits. inhibition, % at 6.7 µM; in the data active = inhibition above about 40%;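 note: 0% = ligand without compound and 100% = no ligand background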
VATPase regulator: regulators of yeast V-ATPase proton transport | S. cerevisiae pHLuorin cytosolic pH | response, % at 10 µM | 980 compounds, 2% hits | AID 602197 | shares compounds with V-ATPase pHluor; in the data active = response above about 24%;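 note: plate controls were vehicle wells for no effect and positive control wells for full effect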
Numbers without * were called inactive; nt = no result shown.

SMILES | MEX-5 binding | Exocytosis inh | V-ATPase pHluor | m5-HT2A agonist | VLA-4 inh | JMJD2C inh | VLA-4 mod pick | others
COc1ccc(C)cc1NC(=O)NCc1ccc(F)cc1 | -2.2 | -9.7 | -0.6 | -1.6 | 40.2 | 22.3 | -2.0
CCCCNC(=O)c1cc2c(=O)n3cccc(C)c3nc2s1 | -0.6 | 14.1 | 1.5 | -4.6 | 0.3 | -6.6 | nt
COc1ccc(S(=O)(=O)Nc2ccccc2C)cc1 | 1.6 | -0.2 | -9.5 | 0.1 | -5.0 | 1.2 | nt
Cc1noc(C)c1COc1ccccc1C(=O)N1CCN(c2cccc(C(F)(F)F)c2)CC1 | nt | 0.4 | -0.2 | -4.6 | -2.5 | 0.6 | nt
O=C(CCCCC(=O)OC1CCCCC1)OC1CCCCC1 | nt | -12.9 | -2.5 | 0.9 | nt | nt | nt
CCCCC[C@@H]1C=C(C(=O)O)[C@H](c2ccc(Cl)cc2)N1S(=O)(=O)c1ccc(C)cc1 | nt | 0.8 | 3.5 | 2.6 | 16.5 | nt | 1.3
O=C(Nc1ccccc1)OCc1cnc(Cl)s1 | -2.8 | 17.0 | 7.0* | -1.4 | 0.0 | -2.2 | 2.9 | VATPase regulator=2.0
C=CCNC(=O)c1ccccc1NC(=O)COc1ccccc1 | 0.8 | -1.3 | -0.3 | 0.6 | 54.5* | -4.0 | 11.8
CCn1nc(C)cc1C(=O)Sc1ccc(C)cc1 | -1.2 | -5.3 | 5.0 | 3.1 | -129.9 | -1.2 | nt
CC(=O)N1CCN(S(=O)(=O)c2cccc(C(=O)NC3CCCC3)c2)CC1 | nt | -0.6 | -2.3 | 8.8 | 5.2 | 4.8 | nt
COC(=O)Nc1ccc(S(=O)(=O)N2CCCc3ccccc32)cc1 | 3.3 | 1.9 | 2.9 | -1.2 | 79.5* | 0.1 | 0.7
O=C(COC(=O)CCSc1ccccc1Cl)NCc1ccco1 | 0.5 | -1.9 | -2.6 | 0.2 | 7.3 | -7.8 | nt
O=C(O)CCC(=O)NCC(=O)c1ccc(F)cc1 | 0.0 | -6.1 | 8.5 | 3.9 | 30.9 | 11.5 | nt | VATPase regulator=-0.6
c1ccc2c(c1)nnn1c3ccccc3nc21 | 2.3 | nt | nt | nt | 29.9 | 8.7 | nt
COc1ccccc1NS(=O)(=O)c1cc(NC(=O)CNC(=O)c2ccccc2)ccc1C | 0.0 | -0.9 | -3.4 | -1.9 | 53.3* | 7.1 | -0.4
O=[N+]([O-])c1cccc(COc2ccccc2CO)c1 | nt | -13.0 | nt | -0.1 | nt | nt | nt
COc1ccc(Cc2nc3ccc(S(N)(=O)=O)cc3[nH]2)cc1OC | -0.7 | nt | nt | nt | 102.2* | -3.2 | -1.1
CS(=O)(=O)N(CC(=O)Nc1cc(Cl)ccc1Cl)c1ccccc1Cl | -0.8 | 8.1 | 1.2 | -2.8 | -1.6 | 0.0 | nt
COc1cccc(N2CCN(C(=O)c3ccc(Cl)c(NC4=NC5CS(=O)(=O)CC5S4)c3)CC2)c1 (centres undefined) | 1.9 | -14.5 | 2.1 | 5.5 | -0.5 | 0.1 | 0.0
Clc1cccc(-c2ccc3nccn3c2)c1Cl | nt | 10.9 | nt | -0.9 | nt | nt | nt
O=C(NS(=O)(=O)N1CCCC1)C1=C(N2CCCC2)COC1=O | nt | -1.5 | 7.8 | 3.1 | 2.4 | 2.3 | nt
CC1CN(C(=O)Cn2c(=O)oc3ccccc32)CC(C)O1 (centres undefined) | 1.5 | -1.4 | 0.6 | 4.7 | -9.2 | -0.1 | -14.8
COc1ccccc1CC(=O)N1CCN(S(=O)(=O)c2ccccc2F)CC1 | nt | 3.9 | 4.5 | -2.1 | 51.8* | 14.8 | -6.7
COc1c(Cl)cc(Cl)cc1CNCCNCC(C)O (centres undefined) | -3.7 | -3.5 | 0.3 | -5.5 | 8.6 | 1.1 | nt
C=CCNc1ncnc2c1cnn2-c1cccc(C)c1 | -2.6 | -2.1 | 0.2 | 5.2 | 65.6* | -1.0 | 5.7
SMILES | MEX-5 binding | Exocytosis inh | V-ATPase pHluor | m5-HT2A agonist | VLA-4 inh | JMJD2C inh | VLA-4 mod pick | others
O=C(COC(=O)Cc1n[nH]c(=O)c2ccccc12)Nc1cccc(C(F)(F)F)c1 | -6.1 | -0.5 | 3.3 | 1.1 | -5.5 | 3.7 | nt
O=c1c2[nH]c3cccc(Cl)c3c2ncn1CC1CCCO1 (centres undefined) | 2.8 | -1.3 | -0.8 | -1.9 | -20.9 | 5.4 | 9.0
O=C(Nc1ccccc1Cl)c1cc(S(=O)(=O)N2CCCCC2)ccc1N1CCOCC1 | 1.9 | 5.4 | -0.6 | -1.7 | -9.5 | -3.7 | 5.4
C[C@@H]1COc2cc(N3CCN(Cc4ccccc4F)CC3)ccc2S(=O)(=O)N1 | nt | -6.8 | nt | -1.5 | nt | nt | nt
O=c1c2[nH]c3cccc(Cl)c3c2ncn1CCN1CCCCC1 | -2.9 | 1.3 | -2.0 | 0.6 | -1.1 | 17.1 | 5.1
Nc1ccn([C@@H]2O[C@H](CO)[C@@H](O)[C@@H]2O)c(=O)n1 | -1.9 | -3.1 | 5.8 | -3.3 | 53.3* | 2.6 | 8.4
N=c1sccn1CC(=O)NCCc1ccc(Cl)cc1Cl | nt | -2.1 | -0.4 | -3.5 | 95.0* | 12.1 | -8.6
Cc1cccc(NC(=O)c2ccccc2OCC(=O)N2CCOCC2)c1C | -0.9 | 1.7 | 2.2 | 0.3 | 12.5 | -6.0 | nt
COc1cccc(-c2sc3ccccc3c2-c2ccc(OCCN(C)C)cc2)c1 | nt | 8.0 | -0.8 | -5.0 | 72.1* | 5.1 | 44.2*
O=C(COC(=O)c1ccc(O)cc1)Nc1ccccc1 | 0.1 | -15.2 | 3.2 | -0.8 | -15.8 | 6.8 | 1.8
CN(C)c1ccc(C(=O)C(=O)N2CCN(c3ccccc3)CC2)cc1 | nt | 0.4 | nt | -3.1 | nt | nt | nt
CCCCc1ccc(NC(=S)NCCc2ccc(F)cc2)cc1 | 0.5 | 35.4 | 4.9 | -9.9 | 40.6 | -31.9 | -4.5
O=c1cc(CSc2nc(NCc3ccc(Cl)cc3)c3ccccc3n2)nc2ccc(Cl)cn12 | nt | 6.4 | -59.1 | 11.0 | nt | nt | nt
O=C(O)CCC(=O)Nc1ccc(S(=O)(=O)Nc2nccs2)cc1 | 1.3 | -1.7 | -0.1 | -0.5 | 56.5* | -29.9 | -3.0
O=C(NC1CCCN(C2Cc3ccccc3C2)C1)c1ccc(F)cc1Cl (centres undefined) | -1.3 | 0.0 | -1.5 | -10.0 | 5.0 | 0.7 | nt
